Sampled rows, rich in hits. Any-hit rate of the full collection: about 5.3%.
MT1-MMP txn act – activates MT1-MMP transcription; HT1080 MT1-MMP promoter luciferase reporter, luminescence, overnight; active compounds read high; activation factor at 10 µM; 86,000 compounds, 0.16% hits;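 active = activation factor of at least 2 for MT1-MMP transcription at 10 µM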
Measles CPE – protection of cells from measles virus. 140,000 compounds, 1.5% hits. Measles virus-infected cells, CPE protection, absorbance. protection (pct of control), % at 4 µM; in the data active = protection mostly above about 24%, no sharp cut-off; inactive = mostly below about 26%
PostGolgi ctrl – yeast control strain growth, post-Golgi counter-screen | inhibition, % at 10 µM | 98,000 compounds, 5% hits | efflux-deficient yeast background strain, growth absorbance A615, 16 h
PostGolgi yeast – growth inhibition of a yeast mutant, post-Golgi transport screen; 98,000 compounds, 0.9% hits; inhibition, % at 10 µM; post-Golgi transport phenotypic cell assay;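 also: yeast cells grown in 1536-well plates; yeast grown about 18 h at 30C before absorbance read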
Numbers without * were called inactive; . = not tested or not shown. Rule as the data show it, unless noted: active = inhibition above about 30%; inactive = the rest.

SMILES | MT1-MMP txn act | Measles CPE | PostGolgi ctrl | PostGolgi yeast
O=C(Cn1c(C(=O)N2CCN(C3CCCCC3)CC2)cc2sccc21)c1ccccc1 | 1.1 | 4 | 31* | 5
O=C(Nc1cccc(S(=O)(=O)N2CCCC2)c1)c1ccc2c(=O)n3c(nc2c1)CCCCC3 | . | 2 | . | .
COc1ccc(CNc2nc(S(=O)(=O)c3ccccc3)c(Cl)s2)cc1OC | . | 20 | . | .
COc1cc(/C=N/NC(=S)Nc2cccc(S(=O)(=O)N(C)C)c2)ccc1O | . | 6 | . | .
Cc1cnc(NC(=O)COc2cccc3c2OC(C)(C)C3)s1 | 1.4 | 65* | 3 | -3
CCOc1cc(/C=N/O)ccc1OCc1ccc(C)cc1 | . | 14 | . | .
Nc1nc(CN2CCN(c3ccccc3)CC2)nc(N2CCCc3ccccc32)n1 | 1.1 | 87* | 5 | 13
CCCCc1ccc(/C=C2\C(=O)c3ccccc3C(O)=C2C(=O)OCC)cc1 | . | 9 | 14 | -14
Nc1nc(CSc2nnnn2-c2ccccc2)nc(N2CCCc3ccccc32)n1 | 0.9 | 16 | 57* | 4
Cc1cc(N2CCN(C)CC2)nc2ccc(NC(=O)c3ccc(Br)o3)cc12 | 1.4 | 16 | 32* | 17
O=c1c2[nH]c3ccccc3c2ncn1C1CCCCC1 | 1.2 | 36 | 18 | 34*
COC(=O)[C@@]1(Cc2ccccc2)[C@H]2c3cc(C(=O)N(C)C)n(Cc4ccsc4Br)c3C[C@H]2CN1C(=O)c1ccccc1 | 1.2 | . | . | .
CCCCONc1ncnc2nonc12 | . | 6 | . | .
CCCCCCCCCCCC(=O)NC(C(=O)OCC)C(O)c1cccc([N+](=O)[O-])c1 (configuration not stated) | . | 18 | 0 | -5
O=S(=O)(NCCOCC(F)(F)C(F)F)c1ccc2oc3ccccc3c2c1 | 1.2 | 14 | 41* | 4
COc1ccc(COc2ccccc2C(=O)Nc2ccccn2)cc1[N+](=O)[O-] | . | 5 | . | .
COc1ccc(C(=O)Oc2cc(/C=N/NC(N)=S)ccc2OC)cc1 | . | 4 | 7 | 17
O=C(COC(=O)C1CCN(S(=O)(=O)c2ccccc2C(F)(F)F)CC1)NCc1ccc(F)cc1 | . | 5 | . | .
Cc1cc(N2CCN(c3ccccc3)CC2)nc(N)n1 | 1 | 17 | . | .
COc1ccc(C2=NOC(C(=O)Nc3cc(C)on3)C2)cc1 (configuration not stated) | . | 4 | 35* | 4
CC1(C)CC(=O)c2cc(C(=O)O)c(=O)n(-c3ccccc3)c2C1 | 1.1 | 14 | 9 | 4
Cc1ccc(C(=O)Nc2cc(Cl)ccc2N2CCCCC2)s1 | 1 | 4 | 20 | 0
Cc1nc(N2CCN(c3ccccc3)CC2)nc2c1C(=O)CC(C)C2 (configuration not stated) | 1 | 7 | 37* | 0
N#Cc1cc2c(nc1SCc1cccc(Cl)c1)CCCCC2 | 1.1 | 12 | -2 | -2
Cc1cc(Cl)ccc1OCc1nc(-c2ccc(O)cc2)n[nH]1 | 1.1 | 9 | 96* | 5
SMILES | MT1-MMP txn act | Measles CPE | PostGolgi ctrl | PostGolgi yeast
Cc1cc(=O)oc2c1ccc1oc(/C(=N/O)c3ccccc3)c(C)c12 | 1.1 | 3 | 35* | 16
CN1CCN(C2=C(Cl)C(=O)N(c3ccc(Cl)cc3)C2=O)CC1 | 1.1 | 19 | 31* | 1
CCCc1nnc(NC(=O)CCC(=O)N2CCN(CCn3c(C)ccc3C)CC2)s1 | 1.2 | 31* | 4 | -4
COC(=O)[C@H](CC(C)C)NC(=O)NC1CCCCC1C (some centres not stated) | 1 | 5 | -1 | -1
COC1CCCCC1Nc1cc(C)cc(C)c1 (configuration not stated) | 1.4 | 21 | -1 | 10
CCNc1nc(NCC)n2c(SCC(=O)N3CC4(C)CC3CC(C)(C)C4)nnc2n1 (configuration not stated) | . | 19 | . | .
COc1ccccc1CNC(=O)CCC(=O)Nc1nnc(C)s1 | 1.2 | 51* | 9 | -9
CC(=O)Nc1ccc(Oc2ncccn2)c(Cl)c1 | 1.1 | 3 | 16 | 0
CC(C(=O)O)c1ccc(N2Cc3ccccc3C2=O)cc1 (configuration not stated) | . | 31 | . | .
O=C(c1cn(-c2ccccc2)nc1-c1ccc(Br)cc1)N1CCOCC1 | . | 5 | . | .
CCOC(=O)Nc1cc(C)c(Cl)cc1OC | 0.9 | 14 | 38* | -3
CCOC(=O)c1c(NC(=O)c2c(Br)cnn2C)c(C#N)nn1-c1ccccc1 | 0.9 | 4 | 41* | -5
CCOC(=O)Nc1ccc(=O)n(Cc2c(Cl)cccc2Cl)c1 | . | 13 | 18 | 6
CCOc1ccc2oc(=O)cc(C)c2c1 | 1.2 | 9 | 36* | 4
CCOC(=O)C(NC(C)=O)(Nc1ccc(S(=O)(=O)Nc2cc(C)on2)cc1)C(F)(F)F (configuration not stated) | 1 | 9 | . | .
O=C(CSCc1cccc(Cl)c1)N1CCN(Cc2ccc3c(c2)OCO3)CC1 | 1.2 | 25 | 28 | 48*
COc1ccc(C(=O)NCC(=O)OCC(=O)c2cc(OC)c(OC)c(OC)c2)cc1OC | . | 44* | . | .
CC(C)Cn1c(-c2cccs2)nc2nc3ccccc3nc21 | 1 | 19 | 38* | -1
COC(=O)CSc1nc2cc3c(cc2cc1C)OCCO3 | 1.3 | 5 | 36* | 6
O=C(c1ccc(COc2ccc(Cl)cc2)o1)N1CCN(Cc2ccc3c(c2)OCO3)CC1 | 1.1 | 10 | 52* | .
Cc1sc(NC(=O)c2ccco2)c(C(c2cccnc2)N2CCCC2)c1C (configuration not stated) | 1.2 | 20 | 39* | 0
COc1cccc(/C=N/Nc2nc(Nc3ccccc3)nc(-n3nc(C)cc3C)n2)c1O | . | 5 | 58* | 0
CO/N=C/c1ccc(Sc2ccccc2N)c([N+](=O)[O-])c1 | 1.2 | 3 | 32* | 10
CCS(=O)(=O)N1CCN(c2ccc([N+](=O)[O-])c(NC(C)c3ccccc3)c2)CC1 (configuration not stated) | . | 10 | 44* | 10
O=C(CN1CCOCC1)N(c1ccccc1)c1ccc2ccccc2c1 | 0.9 | 2 | 12 | 28
SMILES | MT1-MMP txn act | Measles CPE | PostGolgi ctrl | PostGolgi yeast
CC(C)CCn1c(CN2CCN(Cc3ccccc3)CC2)nc2c1c(=O)[nH]c(=O)n2C | 1.2 | 41* | -1 | 2
O=C(CCN1C(=O)c2ccccc2S1(=O)=O)Nc1nc2c(s1)CCCC2 | 1.6 | 24* | 10 | -2
CC(C)CN(C(=O)CSc1nn(-c2ccc(Cl)cc2)c(=S)s1)C1CCS(=O)(=O)C1 (configuration not stated) | . | 4 | . | .
CCn1c(SCC(=O)NCc2cccs2)nnc1-c1ccco1 | 1.1 | 26* | 16 | 6
COc1ccc2nc(NC(=O)C3CCN(S(=O)(=O)c4cccnc4)CC3)sc2c1 | . | 4 | 17 | 2
Nc1cc(C(=O)OCC(=O)N2CCCC2)ccc1Cl | 1.5 | 17 | 32* | 6
CCOc1ccccc1-c1cc(C(=O)N/N=C/c2ccc3c(c2)OCO3)c2ccccc2n1 | . | 7 | 92* | 53*
O=C(O)Cc1ccc2c(c1)N(S(=O)(=O)c1cccc(C(F)(F)F)c1)CC(C(=O)O)O2 (configuration not stated) | . | 43* | 4 | -6
CCC(C)c1ccc2oc(-c3ccc(NC(=O)Cn4cnc5c(=O)n(C)c(=O)n(C)c54)cc3)nc2c1 (configuration not stated) | 1.4 | 20 | 76* | -17
COC(=O)C(C)N(C(=O)c1cccc(Cl)c1)c1c(C)cccc1C (configuration not stated) | 1.1 | 6 | 7 | -5

Screens as filed in PubChem BioAssay.
